Records with an inconclusive call do not appear. Entries that show only a call come without a potency. The source made the active and inactive calls. Calls come from the whole dose curve; as a rule, active = well fitted cell-killing curve with a large enough effect in the repeat runs; inconclusive = weak or mixed curves, or effect the other way; inactive = flat fitted curve, though single readings scatter.

A short description of the assay: qHTS RealTime-Glo MT Cell Viability Assay in HEK293 cells - 24 hour (AID 1224886). Note: top concentration of the series differs between compounds; nearly all actives have a fitted effect of over 50% in size. The following applies: RealTime-Glo luminescence; series mostly up to 76.8 µM. The source says: National Center for Advancing Translational Sciences [NCATS]
NIH Chemical Genomics Center [NCGC]
U.S. Environmental Protection Agency [EPA]
National Institutes of Environmental Health Sciences [NIEHS]
National Toxicology Program [NTP]
U.S. Food and Drug Administration [FDA]
Measure of cell viability is critical in the cell-base assay. Analysis of cell viability is necessary for the characterization of cell responses to cytotoxic drugs and environmental stress. A RealTime-Glo MT Cell Viability Assay to monitor cell viability in real time of continues cell culture during 40 hours of compound treatment was used to screen Tox21 10K library compounds in Hek293 cells. The RealTime-Glo MT Cell Viability Assay is a nonlytic, homogeneous, bioluminescent method to measure cell viability in real time using a simple, plate-based method. The assay involves adding NanoLuc luciferase and a cell-permeant prosubstrate to cells in culture. Viable cells reduce the proprietary prosubstrate to generate a substrate for NanoLuc luciferase. This substrate diffuses from cells into the surrounding culture medium, where it is rapidly used by the NanoLuc Enzyme to produce a luminescent signal. The signal correlates with the number of viable cells, making the assay well suited for cytotoxicity studies.
Tox21 Assay Protocol Summary:
The mixture of Hek293 cell suspension and reagents were dispensed at 600cells/6 ul/well in 1536-well tissue culture treated black solid bottom plates using a Multidrop dispenser. After the assay plates were incubated at a 37 C/5% CO2 incubator for 5 hours, 23 nL of compounds dissolved in DMSO, positive and negative controls was transferred to the assay plate by a pintool work station. The plates were incubated at 37 C for 40 hours. The luminescence intensity were measured at 0h, 8h, 16h, 24h, 32h and 40h time points using ViewLux plate reader during compound treatment.
Background: In qHTS, concentration-response curves come from the screen itself.
Consider `CC(C)COC(=O)CC(C(=O)OCC(C)C)S(=O)(=O)O` (stereo not given), for which the Potency entry was “inactive”. As to `CCCCC(CC)CNC(=O)CC(C)OC(=O)CCC(=O)O` (stereo not given), the Potency entry is “inactive”. Still for that read-out and setting: for `C1=C\CC/C=C\CC/1` the value was “inactive”; for `CC(=O)OC(C)c1ccccc1` (stereo not given), “inactive”; for `C=C(C)C(=O)OC`, “inactive”. Still for that read-out and setting: then `CC(C)C(=O)c1ccccc1`, with “inactive”; and `CCCCOC(=O)C(C)OC(=O)CCC` (stereo not given), with “inactive”. On the same count and under the same terms, then `CCCCOC(=O)C(=O)OCCCC`, with “inactive”; and `CCN(Cc1cccc(S(=O)(=O)O)c1)c1ccccc1`, with “inactive”; and `CCN(CC)C(=O)C1CN2CCc3cc(OC)c(OC)cc3C2CC1OC(C)=O` (stereo not given), with “inactive”. `CCOC(=O)CCc1ccccc1`: the Potency result was “inactive”. With `O=C(Nc1cccc(C2=NCCN2)c1)Nc1cccc(C2=NCCN2)c1`, the activity change, negative = cytotoxicity is -1.62% [at 15.8 µM] (inactive). Regarding `COc1ccc(/C=N/NC(=O)c2ccncc2)cc1OC`, the Potency entry is “inactive”. The same measure, in the same setting: for `CC(C)SCc1ccco1` the value was “inactive”; for `C=C(C)[C@@H]1CC[C@@H](C)C[C@@H]1O`, “inactive”.

As to `CCCOCCOCCOCCO`, the Potency result was “inactive”. Same read-out and setting: then `CCOC(=O)C(C)(C)C`, with “inactive”. On the same count and under the same terms, then `O=c1cc(O)c(Cl)c[nH]1`, with “inactive”. Consider `Nc1ccc(/C=C/c2ccc(N)cc2S(=O)(=O)O)c(S(=O)(=O)O)c1`, for which the activity change, negative = cytotoxicity was 1.86% [at 0.29 µM] (inactive). For `COC(/C=C(\C)CCC=C(C)C)OC`, the Potency result is “inactive”. On the same count and under the same terms, for `CC(CC(=O)O)CC(C)(C)C` (stereo not given) the value was “inactive”. Take `BrC/C=C/CBr`: the activity change, negative = cytotoxicity is 0.605% [at 15.8 µM] (inactive).

Consider `CC(=O)/C=C/c1ccco1`, for which the Potency result was “inactive”. Consider `CC(C)c1ccccc1O`, for which the Potency result was “inactive”.

`Cc1ccc(S(=O)(=O)NC(=O)NC2CCCCCCC2)cc1`: the Potency entry was “inactive”. On the same count and under the same terms, for `Cc1cccc(Nc2ccncc2S(=O)(=O)NC(=O)NC(C)C)c1` the value was “inactive”; for `CCCCCCCCC(=O)OCC`, “inactive”. Still for that read-out and setting: then `FC(F)(F)/C(=N\OCC1OCCO1)c1ccc(Cl)cc1`, with “inactive”. On the same count and under the same terms, then `CC(=O)Nc1ncc([N+](=O)[O-])s1`, with “inactive”; and `CCOc1ccc(NC(=O)OC(C)C)cc1OCC`, with “inactive”; and `CC(C)COC(=O)/C=C/c1ccccc1`, with “inactive”. For the compound `CCCC(C)CC` (stereo not given), the Potency entry is “inactive”. On the same count and under the same terms, for `CCC(O)C(C)(C)C` (stereo not given) the value was “inactive”; for `O=P(O)(O)OCC(O)CO` (stereo not given), “inactive”. Still for that read-out and setting: then `CCC(=O)OCCC(C)CCC=C(C)C` (stereo not given), with “inactive”; and `CNCc1ccccc1`, with “inactive”. Same read-out and setting: for `CC(C)COC(=O)CCCCC(=O)OCC(C)C` the value was “inactive”; for `NCCc1ccn[nH]1`, “inactive”. `C[C@@H]1C[C@H]2[C@@H]3C[C@H](F)C4=CC(=O)C=C[C@]4(C)[C@@]3(F)[C@@H](O)C[C@]2(C)[C@@]1(O)C(=O)CO`: the Potency entry was “inactive”. Same read-out and setting: then `COc1cc2c3cc1Oc1cc(ccc1O)C[C@@H]1c4c(cc(OC)c(O)c4Oc4ccc(cc4)C[C@@H]3N(C)CC2)CC[N+]1(C)C`, with “inactive”.

The values above are taken from PubChem BioAssay (Tox21).
